Compound activity from PubChem BioAssay.
Pf Dd2 inh – P. falciparum Dd2 growth inhibition | SYBR Green, 72 h; hits give low values | activity change, % at 10 µM | 94,000 compounds, 2.3% hits; in the data active = activity change below about -80%; inconclusive = no clear call, values can overlap the other calls
C diff HTS – blocks growth of Clostridium difficile | 86,000 compounds, 0.25% hits | growth activity, negative = inhibition, % at 16 µg/mL (by protocol) | AID 1259249 | Clostridium difficile clinical isolate growth, OD600, 24 h; hits give low values;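 active = mean growth activity at or below -80% and every replicate also at or below -80%; inconclusive = mean at or below -80% but some replicate above -80%; inactive = mean growth activity above -80%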;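 also: 0% = DMSO wells and -100% = levofloxacin 16 µg/mL wells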
T cruzi growth-1 – blocks T. cruzi growth in NIH3T3 culture; T. cruzi beta-gal in NIH3T3, GalScreen luminescence, 90 h; inhibition, % at 8.34 µM; 77,000 compounds, 5.9% hits;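 active = mean inhibition above about 93%, with at least 55% of replicates each passing it, limit read from the data, passing the limit was not always enough; inconclusive = only one of those two conditions holds; inactive = neither condition holds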
T cruzi growth-2 – blocks T. cruzi growth in NIH3T3 host cells | shares compounds with T cruzi growth-1 | T. cruzi beta-gal in NIH3T3, GalScreen luminescence, 90 h | inhibition, % at 8.35 µM | 5,600 compounds, 72% hits;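 active = mean replicate inhibition above about 95% and at least 55% of replicates individually reaching it, limit read from the data; inconclusive = only one of the two criteria is met; inactive = neither criterion is met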
T cruzi growth-3 – inhibitors of T. cruzi proliferation. T. cruzi beta-gal in NIH3T3, GalScreen luminescence, 90 h. 5,600 compounds, 21% hits. AID 651740. inhibition, % at 2.09 µM. shares compounds with T cruzi growth-1;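 active = mean inhibition above about 95%, with at least 55% of replicates also reaching it, limit read from the data; inconclusive = meets just one of the two conditions; inactive = meets neither condition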;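 also: plate controls were neutral control median for no effect and positive control median for full effect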
NIH3T3 tox – cytotoxicity in mouse NIH/3T3 fibroblasts. shares compounds with T cruzi growth-1. NIH/3T3 viability, CellTiter-Glo ATP luminescence, 90 h. cytotoxicity (signal decrease), % at 8.35 µM. 5,600 compounds, 14% hits;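 active = mean signal decrease across replicates above about 35% based on untreated-well scatter, with enough replicates individually passing, limit read from the data; inconclusive = no rule stated though some were filed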;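 also: 0% = median of neutral control wells and 100% = median of positive control wells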
3T3 cytotox 2 – NIH/3T3 (mouse) viability loss. shares compounds with T cruzi growth-1. NIH/3T3 viability, CellTiter-Glo ATP luminescence, 90 h. inhibition, % at 24.9 µM. 5,600 compounds, 56% hits. AID 651744;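 active = mean loss of cell viability signal at or above a set limit, and enough replicates individually reaching it; inconclusive = meets only the mean limit or only the replicate share; inactive = meets neither condition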;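 also: 0% = median of neutral control wells and 100% = median of positive control wells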
Starred values were filed as active, the others as inactive; ? = inconclusive; · = not tested or not shown. Hits are enriched below; roughly 6.7% of the tested compounds scored in any of these assays.

SMILES | Pf Dd2 inh | C diff HTS | T cruzi growth-1 | T cruzi growth-2 | T cruzi growth-3 | NIH3T3 tox | 3T3 cytotox 2
CNC(=O)C[C@@H]1CC[C@@H]2[C@H](COC[C@@H](O)CN2C(=O)Nc2ccc3c(c2)OCO3)O1 | 37 | 3 | · | · | · | · | ·
CCS(=O)(=O)N1CCCCN2[C@H](CO)[C@H](c3ccc(C#Cc4ccccc4OC)cc3)[C@@H]2C1 | -77 | -2 | 112* | 106* | 74 | 42* | 51*
CCCN1C[C@@H](C)[C@H](OC)CN(C)C(=O)c2cc(NC(=O)NC3CCCC3)ccc2OC[C@@H]1C | 22 | 7 | · | · | · | · | ·
C[C@H](CO)N1C[C@H](C)[C@H](CN(C)Cc2ccccc2F)Oc2ncc(/C=C/c3ccccc3)cc2C1=O | -39 | 25 | 95* | 107* | 77 | 17 | 60*
COCC#Cc1ccc2c(c1)O[C@@H](CN(C)Cc1cccnc1)[C@@H](C)CN([C@@H](C)CO)S2(=O)=O | -3 | -3 | 16 | · | · | · | ·
C[C@@H]1CN([C@H](C)CO)C(=O)c2cccc(NC(=O)CCCCCC(=O)Nc3ccccc3N)c2O[C@@H]1CN(C)Cc1ccncc1 | 31 | 3 | · | · | · | · | ·
C[C@@H]1CN([C@@H](C)CO)C(=O)c2cccc(NS(C)(=O)=O)c2O[C@@H]1CN(C)Cc1ccccc1 | 31 | -1 | 31 | · | · | · | ·
COCC(=O)N1CC[C@@H]2[C@H]1c1cc(-c3cccc(OC)c3)ccc1N(C)[C@@H]2CO | 3 | 11 | 117* | 107* | 84 | 2 | -5
O=C(C1CCOCC1)N1CC2(C1)[C@@H](c1ccccc1)[C@@H](CO)N2CCC(F)(F)F | -14 | 6 | · | · | · | · | ·
C/C=C/c1ccc([C@H]2[C@@H](CO)N(CC3CC3)[C@H]2CNS(C)(=O)=O)cc1 | -12 | -5 | 27 | · | · | · | ·
OC[C@@H]1[C@H](c2ccc(-c3ccccc3F)cc2)[C@H]2CN(Cc3ccncc3)CCCCN12 | -18 | -13 | 107* | 93 | 85 | 46* | 103*
CN(C)C(=O)C[C@@H]1C=C[C@@H](NC(=O)NC2CCCC2)[C@@H](CO)O1 | -5 | -1 | · | · | · | · | ·
C[C@H](CO)N1C[C@H](C)[C@@H](CN(C)C(=O)Cc2ccccc2)Oc2ncc(-c3ccc(F)cc3)cc2C1=O | -23 | -1 | 35 | · | · | · | ·
CCCC#Cc1cnc2c(c1)C(=O)N([C@@H](C)CO)C[C@H](C)[C@@H](CN(C)S(=O)(=O)c1cn(C)cn1)O2 | 15 | 1 | · | · | · | · | ·
O=C(Nc1ccccc1F)N[C@H]1CC[C@H](CCNC(=O)C2CCOCC2)O[C@H]1CO | 16 | -5 | 0 | · | · | · | ·
C[C@@H]1CCCCO[C@H](CN(C)C(=O)Nc2ccc(F)cc2)[C@H](C)CN([C@H](C)CO)C(=O)c2cc(NC(=O)Cc3ccccc3)ccc2O1 | -85* | 8 | 105* | 111* | 53 | -12 | -7
OC[C@@H]1[C@H](c2ccc(-c3cccnc3)cc2)[C@H]2CN(CC3CCOCC3)CCCCN12 | -48 | -4 | 97* | ? | 83 | -9 | 7
C[C@H]1CCCCO[C@H](CN(C)C(=O)Nc2cccc3ccccc23)[C@@H](C)CN([C@@H](C)CO)C(=O)c2cc(NC(=O)NC3CCCCC3)ccc2O1 | -18 | -6 | 99* | 108* | 112* | -38 | 6
COc1ccc(CN(C)C[C@@H]2OCCCC[C@@H](C)Oc3ccc(NC(=O)CCCN(C)C)cc3C(=O)N([C@@H](C)CO)C[C@@H]2C)cc1 | -35 | 2 | · | · | · | · | ·
C[C@@H](NC(=O)C[C@H]1CC[C@@H](NC(=O)c2cccnc2)[C@@H](CO)O1)c1ccccc1 | -9 | · | 36 | · | · | · | ·
COc1ccc(NC(=O)Nc2ccc3c(c2)C(=O)N([C@@H](C)CO)C[C@H](C)[C@@H](CN(C)Cc2ccccc2)OCCCC[C@@H](C)O3)cc1 | -75 | 9 | 69 | · | · | · | ·
C[C@H](CO)N1C[C@H](C)[C@H](CN(C)Cc2ccc(Cl)c(Cl)c2)Oc2c(NC(=O)Nc3ccc(C(F)(F)F)cc3)cccc2C1=O | -12 | 52 | 128* | 105* | 101* | 7 | 98*
C[C@H](CO)N1C[C@H](C)[C@@H](CN(C)Cc2cncnc2)Oc2ncc(C#Cc3ccccn3)cc2C1=O | 10 | -1 | ? | 103* | 46 | -1 | 9
C[C@@H]1CCCCO[C@H](CN(C)C(=O)Nc2ccccc2)[C@H](C)CN([C@@H](C)CO)C(=O)c2cc(NC(=O)Nc3ccc(C(F)(F)F)cc3)ccc2O1 | -39 | 7 | · | · | · | · | ·
CC(C)NC(=O)N(C)C[C@H]1Oc2ccc(NC(=O)Nc3ccc(C(F)(F)F)cc3)cc2C(=O)N([C@@H](C)CO)C[C@H]1C | -9 | 19 | 28 | · | · | · | ·
SMILES | Pf Dd2 inh | C diff HTS | T cruzi growth-1 | T cruzi growth-2 | T cruzi growth-3 | NIH3T3 tox | 3T3 cytotox 2
C[C@@H]1CCCCO[C@@H](CN(C)C(=O)Nc2cccc3ccccc23)[C@@H](C)CN([C@H](C)CO)C(=O)c2cc(NC(=O)Nc3cccc4ccccc34)ccc2O1 | -51 | · | -21 | · | · | · | ·
Cc1ccccc1S(=O)(=O)N1CC[C@@H]2[C@H](CO)Nc3ccc(-c4cccc(F)c4)cc3[C@@H]21 | 17 | 1 | 105* | ? | 109* | 27 | 104*
C[C@@H]1CCCCO[C@H](CN(C)Cc2ccc(Cl)c(Cl)c2)[C@@H](C)CN([C@H](C)CO)C(=O)c2cc(NC(=O)Nc3cccc4ccccc34)ccc2O1 | 1 | 0 | ? | 111* | 75 | -1 | -12
C[C@@H]1CCCCO[C@H](CN(C)C(=O)Cc2ccccc2)[C@H](C)CN([C@@H](C)CO)C(=O)c2cc(NC(=O)Nc3ccc(F)cc3)ccc2O1 | -66 | -3 | 100* | 103* | 10 | -24 | -34
C[C@H](CO)N1C[C@H](C)[C@@H](CN(C)Cc2ccncc2)Oc2cc(-c3ccccc3)ccc2S1(=O)=O | -22 | · | 61 | · | · | · | ·
O=C(CCN1CCCCC1)N[C@@H]1CC[C@@H](CCn2cc(-c3ccccc3)nn2)O[C@H]1CO | -12 | 3 | 8 | · | · | · | ·
COc1cccc(C#Cc2cnc3c(c2)C(=O)N([C@@H](C)CO)C[C@@H](C)[C@H](CN(C)C(=O)C2CCCCC2)O3)c1 | -63 | 9 | 85* | 100* | 84 | 29 | 101*
